{"source": "ChEMBL document CHEMBL4513216", "about": "“Probing the Open Global Health Chemical Diversity Library for Multistage-Active Starting Points for Next-Generation Antimalarials” (ACS Infect Dis, 2020)", "note": "About 8,600 (12%) of roughly 69,000 compounds showed an effect of 50% or more. The sample as a whole holds a higher share of strong results than the screen did."}
{"test_system": "Plasmodium berghei", "assay": "Screen against P. berghei liver stage (PbLuc), transformed with Luciferase, at 10uM", "format": "functional, HepG2", "conditions": "tested at 10 uM", "units": {"INHIBITION": "%"}}
{"smiles": "CC1CN(C)c2ccccc2N(C(=O)c2ccc(=O)n(C)c2)C1", "note": "(stereo not drawn)", "INHIBITION": 31.8}
{"smiles": "Cc1nc(NCCSc2ccccn2)c2c(C)noc2n1", "INHIBITION": 13.5}
{"smiles": "Cc1ccc(C(=O)N2CCC3(CCN3Cc3ccc(F)cc3)C2)cn1", "note": "(stereo not drawn)", "INHIBITION": 62.9}
{"smiles": "CNS(=O)(=O)CC(=O)NC(c1cc(C)sc1C)C(C)C", "note": "(stereo not drawn)", "INHIBITION": 16.6}
{"smiles": "O=c1n(Cc2cccc(F)c2)nc2ncccn12", "INHIBITION": -31.7}
{"smiles": "Cc1cccc(C(=O)N2CCc3c(CN(C)C)nn(C)c3C2)n1", "INHIBITION": 38.3}
{"smiles": "CCN1CCC(N2CCN(c3cc(-c4nc(C)no4)ccn3)CC2)CC1", "INHIBITION": 33.8}
{"smiles": "Cc1ccc(NC(=O)[C@@H]2C[C@H](C(=O)O)CN(Cc3sccc3C)C2)cn1", "INHIBITION": 29.4}
{"smiles": "CCOCCNC(=O)c1cccc(S(=O)(=O)NC[C@@H]2C[C@H](F)CN2)c1", "INHIBITION": -3.87}
{"smiles": "CN(C)Cc1cc(C2CCN(C(=O)C3CC34CCC4)CC2)nn1C", "note": "(stereo not drawn)", "INHIBITION": 8.53}
{"smiles": "Cc1cc(-c2cnc(NCc3cccnc3)nc2C(C)(C)C)on1", "INHIBITION": 83.6}
{"smiles": "CCOC(C)c1nc(CNc2cccc(Cl)c2OC)cs1", "note": "(stereo not drawn)", "INHIBITION": -3.08}
{"smiles": "Cc1occc1C(=O)Nc1cnn(CCN2CCOCC2)c1", "INHIBITION": -16.565}
{"smiles": "COc1ncccc1NC(=O)c1[nH]nc(C(C)C)c1Br", "INHIBITION": -41.6}
{"smiles": "CCc1cc(C(=O)N2CCCC2c2nc(O)cc(CC)n2)on1", "note": "(stereo not drawn)", "INHIBITION": 1.11}
{"smiles": "O=C(Cc1cccc(F)c1)N1C[C@H]2CN(Cc3ccccn3)C[C@H]2C1", "INHIBITION": 9.97}
{"smiles": "O=C1NC2(CCNCC2)CC1c1ccccc1", "note": "(stereo not drawn)", "INHIBITION": 49.7}
{"smiles": "COCCC(=O)N1CCCC1c1nc(O)cc(-c2ccccn2)n1", "note": "(stereo not drawn)", "INHIBITION": 35.2}
{"smiles": "COc1cc(CNCCn2cc(C)cn2)c2c(c1)CC(C)O2", "note": "(stereo not drawn)", "INHIBITION": 75.2}
{"smiles": "Cc1nn(Cc2ccccc2)c(C)c1CNC1CCc2ncnn2C1", "note": "(stereo not drawn)", "INHIBITION": -10.1}
{"smiles": "Cc1c[nH]c(C2CCCN(Cc3cccc(C(=O)O)c3)C2)n1", "note": "(stereo not drawn)", "INHIBITION": 6.26}
{"smiles": "Cc1nccc([C@H]2C[C@@H]3CCN(C(=O)c4c(C)noc4C)C[C@H]3O2)n1", "INHIBITION": -3.88}
{"smiles": "CCc1ncc2c(n1)CN(CC(=O)Nc1cc(C)no1)CC2", "INHIBITION": -25.8}
{"smiles": "CC(C)OCCN1CCC(Nc2ccc(C#N)cc2F)CC1", "INHIBITION": 27.2}
{"smiles": "O=C(CC1CC1)N1CC[C@H]2OCC[C@@]2(COc2ncccc2F)C1", "INHIBITION": -31.3}
{"smiles": "CC(CN1CCCCCC1)NCc1cc(-c2ccco2)on1", "note": "(stereo not drawn)", "INHIBITION": 59.5}
{"smiles": "CCN(CC1CCOCC1)C(=O)CCNC(=O)c1ccccc1F", "INHIBITION": 32.2}
{"smiles": "CN(C)CCN1C(=O)CCC12CCCN(C(=O)N(C)C)CC2", "note": "(stereo not drawn)", "INHIBITION": 9.97}
{"smiles": "O=C([C@H]1CN(Cc2cccnc2)C[C@H]2OCC[C@@H]12)N1CCCO1", "INHIBITION": 26.5}
{"smiles": "c1csc(-c2noc(C3CCCNC3)n2)c1", "note": "(stereo not drawn)", "INHIBITION": 41.5}
{"smiles": "Cc1ncc(CNC(=O)NC2CCN(C3CCCC3)CC2)s1", "INHIBITION": -53.6}
{"smiles": "Cn1cc(CN2CCC(F)(F)C3(CCN(c4cccnc4)C3)C2)cn1", "note": "(stereo not drawn)", "INHIBITION": 15.4}
{"smiles": "Cc1ccc(CN2CCn3c(C(=O)N(C)C)cnc3C2)cc1", "INHIBITION": 41.6}
{"smiles": "CS(=O)(=O)NC1CCCN(C(=O)NCc2ccccc2Cl)C1", "note": "(stereo not drawn)", "INHIBITION": 25.4}
{"smiles": "COc1c(C2CCCN2C(=O)c2cnccn2)c(C)nn1C", "note": "(stereo not drawn)", "INHIBITION": 5.7}
{"smiles": "CNc1nc2c(s1)C(=O)CN(C(=O)[C@@H](N)Cc1cccc(OC)c1)C2", "INHIBITION": 45.6}
{"smiles": "Cc1cc(C(=O)NC2CCN(CC(N)=O)CC2)nn1C(C)(C)C", "INHIBITION": -1.54}
{"smiles": "Cc1cnn(CC2CCCN2C(=O)c2nccnc2N)c1", "note": "(stereo not drawn)", "INHIBITION": 43.2}
{"smiles": "CN1C(=O)CCC12CCN(Cc1ccco1)CC2", "INHIBITION": 16.1}
{"smiles": "O=C(CSCC1CC1)N1C[C@H]2CC[C@@H](C1)N(Cc1ccccn1)C2=O", "INHIBITION": 17}
{"smiles": "CCOC(CC)C(=O)NCCC(=O)N1CCN(c2ccccn2)CC1", "note": "(stereo not drawn)", "INHIBITION": -36.3}
{"smiles": "CN(Cc1noc(C2CC2)n1)C1CCN(Cc2ccncc2)C1", "note": "(stereo not drawn)", "INHIBITION": 45.8}
{"smiles": "COc1cc(C(=O)N2CCC(O)(CN3CCOCC3)C(C)(C)C2)ccn1", "note": "(stereo not drawn)", "INHIBITION": 7.93}
{"smiles": "NC(=O)Nc1ccc(C(=O)NCCn2cccc2)cc1", "INHIBITION": 57.1}
{"smiles": "CC(=O)N1CC2(CCN(C(=O)c3ccc4c(c3)OCCO4)CC2)C1", "INHIBITION": -38.1}
{"smiles": "O=S(=O)(C1CC1)N1CCC[C@]2(C[C@@H](Oc3ccccn3)CO2)C1", "INHIBITION": -49.7}
{"smiles": "O=C(c1ccnnc1)N1CCC2(CC1)CN(c1ccccn1)CCO2", "INHIBITION": 33.4}
{"smiles": "CC(C)n1nc2c(cc1=O)CN(Cc1nc(-c3ccco3)no1)CC2", "INHIBITION": 54.4}
{"smiles": "COCCN1C[C@@H]2CN(Cc3ccc(F)cc3)C[C@@H]2C1=O", "INHIBITION": 0.112}
{"smiles": "Cc1nc(C(=O)N2CCCC(n3cncn3)C2)cs1", "note": "(stereo not drawn)", "INHIBITION": 31.1}
{"smiles": "O=C1CCc2cc(C(=O)NCc3ccc(Cl)s3)ccc2N1", "INHIBITION": -28.6}
{"smiles": "CC1CN(CC(=O)Nc2cccnc2)CCN1c1nccs1", "note": "(stereo not drawn)", "INHIBITION": 52.7}
{"smiles": "NC1CCN(C2CCN(c3ccc(-c4ccco4)cc3)CC2)CC1", "INHIBITION": 65}
{"smiles": "CC(=O)N1CCC2(CCCN(Cc3ccc(Cl)c(C(F)(F)F)c3)C2)C1", "note": "(stereo not drawn)", "INHIBITION": 59.7}
{"smiles": "Cc1c[nH]nc1C1CCN(C(=O)C2CCC2)CC1", "INHIBITION": -14.2}
{"smiles": "Cc1ccc(O)c(C(=O)N2CCC3(CCCNC3)C2)c1", "note": "(stereo not drawn)", "INHIBITION": 42.1}
{"smiles": "Cn1nnc(NCc2ccc(OCc3ccc(Cl)cc3)cc2)n1", "INHIBITION": -47.4}
{"smiles": "Cn1cc(CN2CCCN(C(=O)c3ccc4ccccc4n3)CC2)cn1", "INHIBITION": 52.35}
{"smiles": "CCNc1cc2c(nn1)CCN(C(=O)c1cc(C)no1)C2", "INHIBITION": 40}
{"smiles": "CC(=O)N1CCN(c2ccnc(C)n2)CC(COc2ccccc2)C1", "note": "(stereo not drawn)", "INHIBITION": 1.11}
{"smiles": "Cc1nc(C)n(C2CCCN(C(=O)c3ncoc3C(C)C)C2)n1", "note": "(stereo not drawn)", "INHIBITION": 38.5}
{"smiles": "Cc1nc(CN2C[C@@H]3CN(C(=O)c4ccco4)C[C@@H]3C2=O)cs1", "INHIBITION": 40.4}
{"smiles": "CCC(C)NC(=O)c1cccc(CNC(=O)CC(F)(F)F)c1", "note": "(stereo not drawn)", "INHIBITION": -76.9}
{"smiles": "Cc1noc(CNC(=O)CN(C)c2nc3c(C)ccc(C)c3s2)n1", "INHIBITION": 57.8}
{"smiles": "CC(C)c1nc2c(n1C)CCN(Cc1nc(-c3ccco3)no1)C2", "INHIBITION": 7.08}
{"smiles": "CCN(C)Cc1cccc(CNC(=O)CSCc2ccccn2)c1", "INHIBITION": 20.8}
{"smiles": "Cc1nc(CN2CCCC(NCc3cnc(C(C)(C)C)s3)C2)no1", "note": "(stereo not drawn)", "INHIBITION": -19.6}
{"smiles": "COCc1nc(CN2CCOC(CN(C)c3cccnn3)C2)cs1", "note": "(stereo not drawn)", "INHIBITION": -8.11}
